According to ChEMBL document CHEMBL1961873, “Compounds: GSK PKIS; Assays: Nanosyn kinase panel” (2012):
Values joined by “and” are separate entries in the source; they are usually repeats but may differ in a detail not shown here. Identical values can stand only once.

Assays:
[1] = biological target: T1, Ephrin type-B receptor 2 (Homo sapiens) (UniProt P29323); settings: at 1 µM
T1 sequence (whole entry): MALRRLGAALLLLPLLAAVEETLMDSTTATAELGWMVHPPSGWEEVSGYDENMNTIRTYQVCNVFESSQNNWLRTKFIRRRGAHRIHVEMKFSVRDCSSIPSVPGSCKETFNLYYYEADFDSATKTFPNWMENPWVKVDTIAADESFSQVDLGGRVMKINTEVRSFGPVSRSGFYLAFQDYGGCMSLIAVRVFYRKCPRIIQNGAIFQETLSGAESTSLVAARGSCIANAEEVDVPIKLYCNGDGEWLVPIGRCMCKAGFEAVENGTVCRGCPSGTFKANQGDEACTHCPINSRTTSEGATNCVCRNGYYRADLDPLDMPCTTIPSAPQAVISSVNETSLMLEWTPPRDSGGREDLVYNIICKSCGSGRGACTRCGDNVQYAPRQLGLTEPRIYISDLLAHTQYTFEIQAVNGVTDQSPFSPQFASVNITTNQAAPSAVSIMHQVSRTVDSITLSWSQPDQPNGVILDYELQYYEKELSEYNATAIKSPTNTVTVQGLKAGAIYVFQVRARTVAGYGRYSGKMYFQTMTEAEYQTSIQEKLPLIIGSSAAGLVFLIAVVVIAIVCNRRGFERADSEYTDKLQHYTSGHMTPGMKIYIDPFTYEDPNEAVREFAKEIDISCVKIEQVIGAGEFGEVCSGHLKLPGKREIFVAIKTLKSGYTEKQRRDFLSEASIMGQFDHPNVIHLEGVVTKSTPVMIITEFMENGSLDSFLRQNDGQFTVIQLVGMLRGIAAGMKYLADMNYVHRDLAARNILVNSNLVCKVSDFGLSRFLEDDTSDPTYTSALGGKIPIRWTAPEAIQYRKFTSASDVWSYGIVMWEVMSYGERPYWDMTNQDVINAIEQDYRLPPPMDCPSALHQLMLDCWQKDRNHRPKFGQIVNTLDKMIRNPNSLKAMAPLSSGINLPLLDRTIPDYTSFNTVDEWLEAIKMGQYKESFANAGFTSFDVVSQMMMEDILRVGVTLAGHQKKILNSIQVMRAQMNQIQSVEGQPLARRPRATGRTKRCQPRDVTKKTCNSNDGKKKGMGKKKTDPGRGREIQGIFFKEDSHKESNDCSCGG

[2] = biological target: T2, Ephrin type-B receptor 3 (Homo sapiens) (UniProt P54753); settings: at 0.1 µM
T2 sequence (whole entry): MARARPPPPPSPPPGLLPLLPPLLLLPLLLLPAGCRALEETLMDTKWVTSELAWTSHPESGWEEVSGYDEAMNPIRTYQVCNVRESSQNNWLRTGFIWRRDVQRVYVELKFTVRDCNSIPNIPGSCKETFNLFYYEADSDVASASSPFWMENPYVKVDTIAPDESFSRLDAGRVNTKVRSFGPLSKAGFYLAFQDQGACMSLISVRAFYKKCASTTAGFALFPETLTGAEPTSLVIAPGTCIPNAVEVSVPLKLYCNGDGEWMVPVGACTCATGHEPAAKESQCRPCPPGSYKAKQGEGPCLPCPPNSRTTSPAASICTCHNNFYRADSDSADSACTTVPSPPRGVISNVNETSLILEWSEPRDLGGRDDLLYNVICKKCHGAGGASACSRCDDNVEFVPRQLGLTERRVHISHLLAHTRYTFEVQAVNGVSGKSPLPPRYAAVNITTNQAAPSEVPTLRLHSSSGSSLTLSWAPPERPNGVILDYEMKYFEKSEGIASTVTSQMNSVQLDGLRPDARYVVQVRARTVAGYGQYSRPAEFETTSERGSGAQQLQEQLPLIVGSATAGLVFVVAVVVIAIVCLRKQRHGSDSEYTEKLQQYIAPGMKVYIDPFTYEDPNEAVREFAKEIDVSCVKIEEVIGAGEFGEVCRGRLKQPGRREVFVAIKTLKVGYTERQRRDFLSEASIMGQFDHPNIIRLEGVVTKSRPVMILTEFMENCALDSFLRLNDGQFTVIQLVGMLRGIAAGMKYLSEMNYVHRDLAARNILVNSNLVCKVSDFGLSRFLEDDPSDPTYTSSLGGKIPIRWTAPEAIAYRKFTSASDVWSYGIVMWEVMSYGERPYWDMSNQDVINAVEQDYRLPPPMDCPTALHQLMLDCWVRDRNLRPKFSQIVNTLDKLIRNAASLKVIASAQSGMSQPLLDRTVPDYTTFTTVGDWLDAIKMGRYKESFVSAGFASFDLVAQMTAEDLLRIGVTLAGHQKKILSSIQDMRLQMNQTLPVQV

[3] = biological target: T2, Ephrin type-B receptor 3 (Homo sapiens); settings: at 1 µM
[4] = biological target: T3, Ephrin type-B receptor 4 (Homo sapiens) (UniProt P54760); settings: at 0.1 µM
T3 sequence (whole entry): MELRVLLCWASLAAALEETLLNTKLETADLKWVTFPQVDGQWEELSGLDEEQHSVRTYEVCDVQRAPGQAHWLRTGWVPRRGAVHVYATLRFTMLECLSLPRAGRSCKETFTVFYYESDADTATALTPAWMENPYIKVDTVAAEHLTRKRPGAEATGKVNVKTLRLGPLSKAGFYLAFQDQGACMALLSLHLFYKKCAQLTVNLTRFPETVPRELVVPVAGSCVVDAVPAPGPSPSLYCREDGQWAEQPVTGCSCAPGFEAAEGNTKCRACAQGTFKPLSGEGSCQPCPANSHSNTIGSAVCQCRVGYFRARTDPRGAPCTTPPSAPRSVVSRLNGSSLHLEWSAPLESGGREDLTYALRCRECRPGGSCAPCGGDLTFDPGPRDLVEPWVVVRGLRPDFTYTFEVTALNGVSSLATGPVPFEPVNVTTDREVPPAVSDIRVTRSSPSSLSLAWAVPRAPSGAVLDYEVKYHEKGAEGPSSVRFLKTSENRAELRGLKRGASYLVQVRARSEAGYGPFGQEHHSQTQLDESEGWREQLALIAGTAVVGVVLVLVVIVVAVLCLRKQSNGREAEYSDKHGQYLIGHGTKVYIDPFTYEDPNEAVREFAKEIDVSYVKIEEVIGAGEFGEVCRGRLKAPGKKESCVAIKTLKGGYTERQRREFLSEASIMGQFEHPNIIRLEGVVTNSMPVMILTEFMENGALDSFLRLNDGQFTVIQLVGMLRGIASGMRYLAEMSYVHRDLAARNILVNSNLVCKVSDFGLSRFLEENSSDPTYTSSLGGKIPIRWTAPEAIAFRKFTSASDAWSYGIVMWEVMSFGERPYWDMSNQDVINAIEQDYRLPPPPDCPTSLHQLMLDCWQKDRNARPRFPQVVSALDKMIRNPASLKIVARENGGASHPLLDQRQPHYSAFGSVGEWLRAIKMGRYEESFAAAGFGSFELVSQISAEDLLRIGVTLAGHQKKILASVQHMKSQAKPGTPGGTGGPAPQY

[5] = biological target: T3, Ephrin type-B receptor 4 (Homo sapiens); settings: at 1 µM
[6] = biological target: Receptor tyrosine-protein kinase erbB-2 (Homo sapiens) (UniProt P04626); settings: at 0.1 µM
[7] = biological target: Receptor tyrosine-protein kinase erbB-2 (Homo sapiens) (UniProt P04626); settings: at 1 µM
[8] = biological target: Receptor tyrosine-protein kinase erbB-4 (Homo sapiens) (UniProt Q15303); settings: at 0.1 µM
[9] = biological target: Receptor tyrosine-protein kinase erbB-4 (Homo sapiens) (UniProt Q15303); settings: at 1 µM
[10] = biological target: Tyrosine-protein kinase Fer (Homo sapiens) (UniProt P16591); settings: at 0.1 µM;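 also: reported figures are averaged percent inhibition of FER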
Tyrosine-protein kinase Fer (Homo sapiens), sequence (P16591 whole entry, looked up): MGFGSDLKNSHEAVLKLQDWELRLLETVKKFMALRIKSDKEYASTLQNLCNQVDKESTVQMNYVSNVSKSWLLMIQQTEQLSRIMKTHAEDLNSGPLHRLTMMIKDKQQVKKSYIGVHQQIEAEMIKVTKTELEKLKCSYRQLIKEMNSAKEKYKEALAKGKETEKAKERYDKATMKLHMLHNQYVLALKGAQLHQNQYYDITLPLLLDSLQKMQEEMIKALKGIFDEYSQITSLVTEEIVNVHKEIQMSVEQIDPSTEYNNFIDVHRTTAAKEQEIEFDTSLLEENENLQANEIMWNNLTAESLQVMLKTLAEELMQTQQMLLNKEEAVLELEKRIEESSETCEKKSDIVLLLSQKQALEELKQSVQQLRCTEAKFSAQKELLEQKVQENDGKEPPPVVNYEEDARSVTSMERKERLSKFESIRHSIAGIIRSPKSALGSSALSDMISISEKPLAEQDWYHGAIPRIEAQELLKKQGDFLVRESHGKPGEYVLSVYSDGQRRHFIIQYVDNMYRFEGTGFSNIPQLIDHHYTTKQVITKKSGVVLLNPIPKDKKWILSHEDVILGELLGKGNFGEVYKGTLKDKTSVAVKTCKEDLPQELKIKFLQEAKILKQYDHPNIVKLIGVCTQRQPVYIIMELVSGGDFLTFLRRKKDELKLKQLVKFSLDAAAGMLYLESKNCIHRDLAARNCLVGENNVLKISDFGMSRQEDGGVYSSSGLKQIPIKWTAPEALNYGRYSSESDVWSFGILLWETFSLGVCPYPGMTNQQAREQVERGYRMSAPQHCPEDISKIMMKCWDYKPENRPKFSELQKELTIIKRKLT

Receptor tyrosine-protein kinase erbB-4 (Homo sapiens), sequence (Q15303 whole entry): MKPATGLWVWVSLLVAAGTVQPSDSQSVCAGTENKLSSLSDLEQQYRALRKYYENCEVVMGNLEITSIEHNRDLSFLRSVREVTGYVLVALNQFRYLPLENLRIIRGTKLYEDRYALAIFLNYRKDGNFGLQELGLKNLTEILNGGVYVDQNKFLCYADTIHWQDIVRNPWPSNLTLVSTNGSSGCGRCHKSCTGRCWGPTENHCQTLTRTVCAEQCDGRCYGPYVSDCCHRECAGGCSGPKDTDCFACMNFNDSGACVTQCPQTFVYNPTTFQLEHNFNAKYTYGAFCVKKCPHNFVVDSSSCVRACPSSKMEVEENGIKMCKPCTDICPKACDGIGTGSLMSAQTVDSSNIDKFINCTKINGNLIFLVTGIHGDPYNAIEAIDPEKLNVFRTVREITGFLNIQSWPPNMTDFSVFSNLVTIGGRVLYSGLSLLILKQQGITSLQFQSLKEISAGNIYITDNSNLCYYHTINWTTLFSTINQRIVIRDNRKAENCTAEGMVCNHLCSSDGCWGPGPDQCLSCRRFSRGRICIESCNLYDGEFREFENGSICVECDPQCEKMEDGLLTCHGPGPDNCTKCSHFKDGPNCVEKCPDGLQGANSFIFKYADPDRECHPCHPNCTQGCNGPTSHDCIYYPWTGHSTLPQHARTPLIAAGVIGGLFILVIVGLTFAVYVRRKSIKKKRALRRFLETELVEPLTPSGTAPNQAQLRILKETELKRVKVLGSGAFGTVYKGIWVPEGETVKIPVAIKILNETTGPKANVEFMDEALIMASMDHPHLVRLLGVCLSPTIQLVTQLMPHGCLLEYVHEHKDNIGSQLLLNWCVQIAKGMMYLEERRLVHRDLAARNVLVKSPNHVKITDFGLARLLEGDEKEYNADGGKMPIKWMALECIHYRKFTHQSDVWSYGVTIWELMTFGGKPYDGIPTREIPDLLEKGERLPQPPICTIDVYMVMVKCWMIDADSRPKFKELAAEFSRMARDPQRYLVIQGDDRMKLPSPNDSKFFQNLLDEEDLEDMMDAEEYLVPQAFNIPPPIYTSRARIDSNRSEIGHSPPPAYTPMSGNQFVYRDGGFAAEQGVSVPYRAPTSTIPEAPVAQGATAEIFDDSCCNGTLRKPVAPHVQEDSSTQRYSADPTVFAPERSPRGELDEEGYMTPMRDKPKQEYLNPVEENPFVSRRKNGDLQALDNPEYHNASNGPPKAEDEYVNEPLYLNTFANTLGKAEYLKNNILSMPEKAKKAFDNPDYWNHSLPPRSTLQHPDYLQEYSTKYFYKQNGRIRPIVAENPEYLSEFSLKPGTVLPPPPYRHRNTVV
Receptor tyrosine-protein kinase erbB-2 (Homo sapiens), sequence (P04626 whole entry): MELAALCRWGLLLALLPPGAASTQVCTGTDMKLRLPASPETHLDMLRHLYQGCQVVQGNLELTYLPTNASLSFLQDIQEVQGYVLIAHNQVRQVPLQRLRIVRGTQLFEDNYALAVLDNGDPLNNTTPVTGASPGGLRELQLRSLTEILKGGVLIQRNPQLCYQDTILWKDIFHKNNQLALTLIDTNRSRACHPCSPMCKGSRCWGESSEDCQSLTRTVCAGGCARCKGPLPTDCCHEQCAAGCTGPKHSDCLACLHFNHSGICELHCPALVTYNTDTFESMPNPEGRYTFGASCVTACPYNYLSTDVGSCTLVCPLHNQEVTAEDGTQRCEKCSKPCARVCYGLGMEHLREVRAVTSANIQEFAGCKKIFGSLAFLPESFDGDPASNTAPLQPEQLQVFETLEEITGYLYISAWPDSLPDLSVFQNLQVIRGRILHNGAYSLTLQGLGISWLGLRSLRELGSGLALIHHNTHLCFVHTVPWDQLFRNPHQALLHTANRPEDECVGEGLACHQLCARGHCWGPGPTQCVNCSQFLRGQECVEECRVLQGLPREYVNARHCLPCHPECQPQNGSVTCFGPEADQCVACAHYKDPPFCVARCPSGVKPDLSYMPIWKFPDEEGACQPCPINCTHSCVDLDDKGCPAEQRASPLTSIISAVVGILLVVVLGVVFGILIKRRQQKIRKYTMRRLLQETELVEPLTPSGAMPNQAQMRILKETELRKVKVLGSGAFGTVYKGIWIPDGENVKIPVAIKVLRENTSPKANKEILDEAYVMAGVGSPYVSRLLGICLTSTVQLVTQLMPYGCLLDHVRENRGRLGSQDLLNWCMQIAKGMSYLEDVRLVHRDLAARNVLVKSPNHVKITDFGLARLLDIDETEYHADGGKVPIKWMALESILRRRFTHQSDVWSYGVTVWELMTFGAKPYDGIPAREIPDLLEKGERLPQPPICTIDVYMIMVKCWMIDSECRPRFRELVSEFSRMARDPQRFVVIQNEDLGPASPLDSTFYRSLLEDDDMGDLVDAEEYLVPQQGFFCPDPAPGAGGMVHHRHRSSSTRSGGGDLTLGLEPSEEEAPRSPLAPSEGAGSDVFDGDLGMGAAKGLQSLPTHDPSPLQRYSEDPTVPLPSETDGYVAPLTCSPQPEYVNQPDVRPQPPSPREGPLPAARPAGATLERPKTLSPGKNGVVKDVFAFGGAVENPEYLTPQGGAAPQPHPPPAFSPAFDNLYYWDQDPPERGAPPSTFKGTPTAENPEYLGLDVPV

Compound | inhibition [1] | inhibition [2] | inhibition [3] | inhibition [4] | inhibition [5] | inhibition [6] | inhibition [7] | inhibition [8] | inhibition [9] | inhibition [10]
N#Cc1cccc(Nc2ncc(-c3ccccc3)o2)c1 | 0.63% | 3.66% | 1.53% | 0.33% | 0.44% | 2.68% | 4.17% | 6.42% | 9.11% | 1.76%
Nc1nccc(-c2c(-c3ccc(F)cc3)ncn2C2CCNCC2)n1 | 3.74% and 17% | -8.29% and 1.29% | -2.02% and 2.97% | -1.79% and 2.99% | 1.69% and 3.45% | -4.63% and -1.31% | -2.23% and 2.46% | 3.28% | -6.69% and 9.1% | -1.84% and 2.2%
Fc1cccc(COc2ccc(Nc3ncncc3C#Cc3ccccc3)cc2Cl)c1 | 11.3% | 4.96% | 3.65% | 1.3% | 2.18% | 3.69% | 4.08% | 9.32% | 19% | 2.19%
Nc1ncnc2occ(-c3ccc(NC(=O)Nc4cc(C(F)(F)F)ccc4F)cc3)c12 | 80.2% and 81.5% | 26.4% and 1.64% | 63.5% and 51.1% | 30.6% and 20.3% | 84.8% and 72.7% | 0.55% and 1.68% | -4.37% and 6.37% | 5.76% and -0.4% | 4.08% and 3.51% | 6.66% and 0.72%
c1cnn2ncc(-c3ccnc(NCCCN4CCOCC4)n3)c2c1 | 9.04% | 6.96% | 3.37% | 1.21% | 1.07% | 1.75% | -0.02% | 8.02% | 8.49% | 0.82%
CN(c1ccc(NC(=O)NCCN2CCOCC2)cc1)c1ccnc(Nc2ccc(CS(C)(=O)=O)cc2)n1 | 17.1% | 3.86% | 4.14% | 2.27% | 3.53% | 1.62% | 4.12% | 6.8% | 4.94% | 3.77%
COc1ccccc1-c1cc(/C=C2\C(=O)Nc3ncc(Br)cc32)cc(Br)c1O | 7.78% | 8.03% | 5.59% | 1.76% | 4.26% | 1.14% | -4.15% | 11.2% | 17.7% | 1.71%
O=C(O[C@H]1CN[C@H](C#Cc2cc3ncnc(Nc4ccc5c(cnn5Cc5ccccc5)c4)c3s2)C1)N1CCOCC1 | 1.97% | -0.25% | 2.72% | -1.51% | 0.96% | 6.21% | 48.3% | 107% | 104% | -0.71%
